Many of the other results were omitted from the sample, so hits are more common in it than they were.
ALOX12 inh – inhibitors of human 12S-lipoxygenase ALOX12. purified 12hLO, xylenol orange hydroperoxide absorbance. Potency, µM (titrated, usually from 108 µM), for the others: top-dose activity change, negative = inhibition, usual class: inhibitors. 580,000 compounds, 1.1% hits; also: potency is read from the fitted curve at half-maximal effect
Target sequence (P18054 whole entry, looked up): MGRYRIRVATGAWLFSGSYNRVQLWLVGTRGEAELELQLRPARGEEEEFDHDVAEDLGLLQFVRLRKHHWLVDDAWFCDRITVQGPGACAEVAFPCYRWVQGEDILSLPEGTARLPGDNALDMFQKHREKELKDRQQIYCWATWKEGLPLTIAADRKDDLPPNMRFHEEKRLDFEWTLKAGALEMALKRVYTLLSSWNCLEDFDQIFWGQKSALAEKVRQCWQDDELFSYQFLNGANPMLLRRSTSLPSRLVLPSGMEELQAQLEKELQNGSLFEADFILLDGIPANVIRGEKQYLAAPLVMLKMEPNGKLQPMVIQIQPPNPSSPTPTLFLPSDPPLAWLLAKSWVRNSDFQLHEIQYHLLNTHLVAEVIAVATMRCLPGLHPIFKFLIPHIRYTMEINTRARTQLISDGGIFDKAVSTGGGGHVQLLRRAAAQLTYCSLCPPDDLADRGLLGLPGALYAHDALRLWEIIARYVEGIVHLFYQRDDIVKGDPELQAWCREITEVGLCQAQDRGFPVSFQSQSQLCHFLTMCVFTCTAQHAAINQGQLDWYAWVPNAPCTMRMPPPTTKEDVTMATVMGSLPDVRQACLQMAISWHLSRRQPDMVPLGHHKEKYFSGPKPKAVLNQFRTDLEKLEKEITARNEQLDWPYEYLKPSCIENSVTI
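Purified human 12hLO at 150 nM in 25 mM Hepes, 0.01% Triton X-100, pH 7.0, preincubated 15 min at room temperature with compound. Reaction started with 40 uM arachidonic acid, 30 min at room temperature. Hydroperoxide measured by Fe-xylenol orange, 573/405 nm absorbance ratio.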
HT1080 IDH1KD tx – HT-1080 IDH1 knockdown cell toxicity (counter line); Potency, µM (series often up to 46.1 µM), inactives show top-dose activity, negative = toxicity, usual class: cytotoxic; HT-1080 IDH1 knockdown viability, ATP luminescence, 48 h; 360,000 compounds, 2% hits;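 also: potency is read from the fitted curve at half-maximal effect; 0% = DMSO wells and -100% = cell-free medium wells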
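Cytotoxicity counter-line: IDH1KD HT-1080, 48 h, CellTiter-Glo. Curves classed by r2, magnitude and activity.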
HT1080NT lethal – kills 2HG-producing HT-1080-NT fibrosarcoma cells; HT-1080-NT fibrosarcoma viability, CellTiter-Glo ATP luminescence, 48 h; AID 686970; 360,000 compounds, 1.6% hits; Potency, µM (highest dose often 46.1 µM), inactives show at the highest dose activity, negative = less viability, actives largely listed as cytotoxic;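 also: NT is the 2HG producing partner of a matched IDH1 knockdown line; potency is read from the fitted curve at half-maximal effect; 0% = DMSO-treated cells and -100% = media-only wells without cells; nearly all actives have a fitted effect of over 55% in size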
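Viability by CellTiter-Glo luminescence after 48 h compound exposure at 37C of HT-1080-NT cells (750/well, RPMI, 5% FBS). % activity scaled between DMSO wells and medium-only wells, then curve-fitted and categorized by curve class.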
TDP1 cell noCPT – qHTS for Inhibitors of human tyrosyl-DNA phosphodiesterase 1 (TDP1): qHTS in cells in absence of CPT; DT40 Tdp1-/- hTDP1 cells, no CPT, ATP luminescence, 48 h; Potency, µM (titrated, usually from 46.2 µM), for the others: top-dose activity change, negative = growth inhibition, actives largely listed as inhibitors; 420,000 compounds, 15% hits; AID 686978, 2013; also: potency is read from the fitted curve at half-maximal effect; nearly all actives have a fitted effect of over 55% in size
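Chicken DT40 Tdp1-/- cells complemented with human TDP1, screened without camptothecin (DMSO vehicle only), 400 cells/well. Compounds pin-transferred, cells incubated at 37 °C for at least 48 hr. Growth read as ATP-dependent luminescence (CellTiter-Glo, 30 min at RT).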
DT40 TDP1 CPT – growth inhibition of DT40 Tdp1-/-;hTDP1 cells with camptothecin (screen for TDP1 inhibitors); chicken DT40 Tdp1-/-;hTDP1 cells + 20 nM CPT, ATP luminescence, 48 h; Potency, µM (doses to about 46.2 µM), inactives show top-dose activity change, negative = growth inhibition, hits mostly inhibitors; 420,000 compounds, 12% hits; also: potency is read from the fitted curve at half-maximal effect; nearly all actives have a fitted effect of over 55% in size
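Cell growth measured by CellTiter-Glo luminescence after a minimum 48 h, 37 C compound exposure with 20 nM CPT in Tdp1-knockout DT40 cells stably expressing hTDP1, seeded 400/well; qHTS titration format.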
IL-1B inflam inh – inhibitors of inflammasome signaling (IL-1 beta secretion) | 360,000 compounds, 4.7% hits | activity change, % at 57.5 µM | THP-1 LPS/ATP IL-1B secretion, AlphaLISA, 16 h; hits give low values; in the data active = activity change below about -50%; inconclusive = mostly about -30% to -49%
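Secreted IL-1B measured by AlphaLISA bead assay after 16 h compound exposure of THP-1 cells; compounds (final up to 57.5 uM) added 1 h before LPS (250 ng/mL) and ATP (1.25 mM) stimulation; lower signal means less secretion.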
* hit, by the source's call; i = inactive; ? = inconclusive; / = no result given; [ ] = remark or other dose. Unless noted, calls follow the shape of the dose curve; as a rule, active = well fitted curve in the direction sought with a large enough effect; inconclusive = small, poorly fitted or top-dose-only effect, or another doubt; inactive = no such curve, though single readings can be large; an effect the other way counts as inactive or inconclusive. Unless noted, % is scaled to controls: 0 for no effect and ±100 for the full control effect.

SMILES	ALOX12 inh	HT1080 IDH1KD tx	HT1080NT lethal	TDP1 cell noCPT	DT40 TDP1 CPT	IL-1B inflam inh
Cc1c(C(=O)NCc2ccc(F)cc2)sc2nc(-c3ccccc3)cn12	-29%	/	/	?	18µM*	/
COC(=O)c1nn(-c2ccccc2)c(Cl)c1/C=N/OCc1ccc(Cl)cc1Cl	i	-5%	9%	29µM*	16µM*	-1
COc1ccc(NC(=O)CN2CCN(Cc3ccccc3)CC2)cc1	-1%	8%	5%	-1%	7%	3
COC(=O)c1ccc(-c2ccco2)n1Cc1nc(-c2ccc(OC)c(OC)c2)oc1C	?	?	-26%	16µM*	23µM*	?
Cc1ccc(C(=O)CSc2ncnc3sc4c(c23)CCCC4)cc1	11%	15%	-6%	21µM*	?	-5
COC(=O)CC1C(=O)NCCN1C(=O)c1ccc2nc(C3CCCCC3)oc2c1 (stereo not drawn)	34%	/	/	/	/	/
COc1ccc2c(c1)c(CN1CCc3nn(C)c(=O)n3CC1)cn2C	24%	/	/	/	/	/
Cc1nc(Cl)sc1C(=O)Nc1cccc(C(F)(F)F)c1	0%	22%	18%	-23%	-2%	-5
C=CCNC(=O)NC(=O)COC(=O)Cc1cccc(C(F)(F)F)c1	-34%	/	/	/	/	/
Cc1ccc(N(Cc2ccccc2)C(=O)c2ccc(F)cc2)cc1	10%	-8%	-17%	?	21µM*	-28
CCn1c(SCC(=O)Nc2cccc(NC(=O)c3ccco3)c2)nnc1-c1cccs1	-19%	-4%	-2%	16µM*	?	-13
FC(F)(F)c1ccc(C2[C@H]3CN(Cc4cccnc4)[C@H](c4ccccc4)C34CC2(c2ccccc2)C4)cc1 (stereo partly drawn)	-1%	?	-9%	?	18µM*	9
COc1ccc(-c2cc(C(=O)NN3CCOCC3)c3ccccc3n2)cc1OC	3%	-1%	1%	?	?	-21
COc1ccccc1N1CCN(C(=O)Nc2ccc(F)c(Cl)c2)CC1	-1%	3%	5%	?	19%	0
O=S(=O)(Nc1cc(Cl)ccc1-n1cncn1)c1ccc(F)cc1	?	-4%	-7%	?	?	45
Cc1ccsc1/C=N/NC(=O)c1nnn(-c2nonc2N)c1-c1ccccc1	1%	0%	5%	-4%	-24%	-92*
OC(c1ccc(Cl)c(Cl)c1)c1ncc(-c2ccc(C(F)(F)F)cc2)[nH]1 (stereo not drawn)	-33%	?	?	16µM*	?	?
COc1ccc(C2Sc3ccccc3NC3=C2C(=O)c2ccccc23)cc1OC (stereo not drawn)	-1%	/	/	/	/	/
CNC(=O)/C(C#N)=C/c1c(N(Cc2ccccc2)Cc2ccccc2)nc2c(C)cccn2c1=O	-14%	?	18µM*	?	?	?
Cc1ccc(-c2cnc(C(O)c3ccc(Cl)cc3C)[nH]2)cc1 (stereo not drawn)	-1%	-21%	-19%	?	23µM*	-18
CC1CN(S(=O)(=O)c2cccc(C(=O)Nc3cc(Cl)ccc3N3CCOCC3)c2)CC(C)O1 (stereo not drawn)	0%	-19%	-26%	15µM*	?	-22
CN1CCN(C(CNC(=O)C(=O)Nc2ccc(F)cc2F)c2ccc3c(c2)OCO3)CC1 (stereo not drawn)	-1%	/	/	-24%	-11%	/
Cc1ccc(/C=N/NC(=O)CSc2nnc(-c3ccccc3)n2-c2ccc(Cl)cc2)o1	-26%	4%	0%	?	?	-28
COc1ccc(-c2ccc(=O)n(CC(=O)N3CCCC3)n2)c(F)c1	38%	/	/	/	/	/
Nc1ncnc2c1ncn2[C@@H]1O[C@H](CO)[C@@H](O)[C@@H]1O	12%	-2%	16%	0.37µM*	0.46µM*	-3
SMILES	ALOX12 inh	HT1080 IDH1KD tx	HT1080NT lethal	TDP1 cell noCPT	DT40 TDP1 CPT	IL-1B inflam inh
O=C(NCCNC(=O)Nc1ccc(Cl)cc1)Nc1ccc(Cl)cc1	13µM*	19%	14%	-9%	4%	3
Cc1ccc(C)c2c1cc(C)c1nnc(SCC(=O)N3CCCc4ccccc43)n12	16%	-5%	0%	15µM*	?	-1
COc1cccc(/C=N/NC(=O)c2oc3nc(-c4ccccc4)cc(-c4ccco4)c3c2N)c1	-4%	3%	9%	13µM*	-28%	-58*
CC1=C(C(=O)OC2CCCCCC2)C(c2c(F)cccc2Cl)CC(=O)N1 (stereo not drawn)	-21%	/	/	16µM*	?	/
C=CCC[C@@H](Cc1ccc(F)cc1)C(=O)OC[C@@H](Cc1c[nH]c2ccccc12)NC(=O)[C@@H](CC=C)CC(=O)N[C@H](CO)Cc1ccccc1	-19%	-1%	-20%	?	?	-7
COc1ccc(-c2ccnc3ncnn23)c(F)c1	4%	/	/	/	/	/
CCn1cc(C(=O)O)c(=O)c2cnc(N3CCN(C(=S)Nc4ccccc4C(F)(F)F)CC3)nc21	-14%	15%	2%	29µM*	-30%	-10
CCOC(=O)C(CC)n1nc(C)c2c(C)n(-c3ccc(C)cc3)nc2c1=O (stereo not drawn)	-28%	/	/	16µM*	18µM*	/
Cc1occc1-c1nc(-c2ccc(Br)cc2)no1	-54%	/	/	/	/	/
CN(CC(=O)Nc1ccc(Cl)c(C(F)(F)F)c1)C(=O)c1ccc(S(=O)(=O)N2CCOCC2)cc1	19%	10µM*	-24%[9.24 µM]	6.5µM*	4.6µM*	73
CC(C)c1noc(COc2ccc(C(N)=O)cc2)n1	-6%	/	/	/	/	/
O=C(c1ccoc1)N1CCN(c2cc(-c3ccco3)nc3cc(-c4ccccc4)nn23)CC1	?	?	?	7.3µM*	8.2µM*	-1
CCn1nc(C(=O)OCCOc2ccc(OC)cc2)c2ccccc2c1=O	-4%	/	/	/	/	/
Cc1cc(F)ccc1C(O)c1ncc(-c2ccc(Cl)cc2)[nH]1 (stereo not drawn)	?	-23%	-20%	?	1%	0
CCCOc1cccc(C(=O)Nc2cc(-c3nc4ncccc4o3)ccc2OC)c1	22%	/	/	/	/	/
CCc1ccc(CN(C(=O)c2cc(=O)c3ccc(C)cc3o2)C2CCS(=O)(=O)C2)cc1 (stereo not drawn)	-66%	/	/	?	16µM*	/
COc1ccc(-c2cc(C(=O)N(C)C)c3ccccc3n2)cc1	1%	/	/	/	/	/
COC(=O)C1=CN(c2ccc(F)cc2)C(N)=C(C#N)C1c1cccc(OC)c1OC (stereo not drawn)	?	0%	1%	?	?	-18
Cc1noc(C)c1CSc1nc2ccccc2[nH]1	-6%	3%	17%	-4%	-7%	-2
CN(C)c1ccc(CNC(=O)C2CCN(c3nc4ccccc4[nH]3)CC2)cc1	-21%	/	/	?	?	/
CCOc1ccc(C(=O)N2N=C(C)CC2(O)C(F)(F)F)cc1 (stereo not drawn)	53%	/	/	/	/	/

Screens from PubChem.
